For 40 compounds, Potency results are on record in PubChem BioAssay (NCATS).

Inconclusive results are not listed. Activity calls are given as the source filed them. The call rests on the fitted dose curve; in most records, active means well fitted cell-killing curve with a large enough effect; inconclusive means small, poorly fitted or top-dose-only effect, or effect the other way; inactive means no such curve, though single readings can be large or run the other way.
Potency means the concentration at half of the fitted maximal effect.

The nature of this assay: Quantitative High-Throughput drug screen in 47 multiple myeloma cell lines against the NCATS MIPE library collection: MM1R_ATCC cell viability assay (AID 1918981). Further: nearly all actives have a fitted effect of over 35% in size. The conditions noted are these: MM1R multiple myeloma cells, CellTiter-Glo viability, 48 h; series mostly up to 45.8 µM. The text has this: PI: Beverly A. Mock Ph.D.
Laboratory of Cancer Biology and Genetics,
Center for Cancer Research, National Cancer Institute,
National Institute of Health, Bethesda, Maryland
Drug resistance and disease progression are common in multiple myeloma (MM) patients, underscoring the need for new therapeutic combinations. […] We hypothesized that effective combinations would reduce MYC expression and enhance p16 activity. […] These preclinical data identify potentially useful drug combinations for evaluation in drug-resistant MM and reveal potential mechanisms of combined drug sensitivity.
Described herein is the primary MIPE qHTS used to cherrypick compounds. Validated compounds were then further tested for potential synergistic activiy.
[1] Peat TJ, Gaikwad SM, Dubois W, Gyabaah-Kessie N, Zhang S, Gorjifard S, Phyo Z, Andres M, Hughitt VK, Simpson RM, Miller MA, Girvin AT, Taylor A, Williams D, D'Antonio N, Zhang Y, Rajagopalan A, Flietner E, Wilson K, Zhang X, Shinn P, Klumpp-Thomas C, McKnight C, Itkin Z, Chen L, Kazandijian D, Zhang J, Michalowski AM, Simmons JK, Keats J, Thomas CJ, Mock BA. Drug combinations identified by high-throughput screening promote cell cycle transition and upregulate Smad pathways in myeloma. Cancer Lett. 2023 Aug 1;568:216284. doi: 10.1016/j.canlet.2023.216284. Epub 2023 Jun 24. PMID: 37356470; PMCID: PMC10408729.
SEQUENCE No. (e.g., 1, 2, 3, etc.); […] (e.g., Cells, Incubation, Reagent, etc.); VALUE and DESCRIPTION.
1; Cells; 5 uL; white, solid bottom 1536-well Greiner assay plate.
2; Compounds; 23 nL; Kalypsis pin tool (Wako USA) equipped with a 1536-well pin head to transfer to the assay plates.
3; Incubation; 48 hours; 37C incubation.
4; Reagent;5uL; CellTiter Glo (Promega).
5; Detector; 425V; Luminescence; Viewlux PerkinElmer.
NOTES (numbers refer to Sequence numbers above)
1. The cell-based screening methods employed in this study were like those previously published. Briefly, the corresponding myeloma cell lines were screened in 1,536-well plates with 500 cells, 5-uL per well for inhibition of cell viability (assessed by measuring ATP levels with CellTiterGlo).
2. NCATS MIPE 4.0 library of approved and investigational drugs were added using the Kalypsis pin tool. Wells treated with DMSO only for 100% viability and media only for 0% viability were used as controls.
3. The assay plates were covered and incubated for 48 hours in a 37C, 5% CO2 incubator with controlled humidity.
4. After 48 hours, CellTilter-GloTM luminescent substrate mix (Promega) reagent was added to the assay plate and plates we incubated for 5 min at room temperature.
5. Signal was measured as median relative luminescence units on a ViewLux (PerkinElmer) multiplate reader.
[1] Heske CM, Davis MI, Baumgart JT, Wilson K, Gormally MV, Chen L, Zhang X, Ceribelli M, Duveau DY, Guha R, Ferrer M, Arnaldez FI, Ji J, Tran HL, Zhang Y, Mendoza A, Helman LJ, Thomas CJ. Matrix Screen Identifies Synergistic Combination of PARP Inhibitors and Nicotinamide Phosphoribosyltransferase (NAMPT) Inhibitors in Ewing Sarcoma. Clin Cancer Res. 2017 Dec 1;23(23):7301-7311. doi: 10.1158/1078-0432.CCR-17-1121. Epub 2017 Sep 12. PMID: 28899971; PMCID: PMC6636827.
A general note: In ATP-based viability assays light output follows the ATP content of the culture.
`C[C@@]12O[C@@H](C[C@]1(O)CO)n1c3ccccc3c3c4c(c5c6ccccc6n2c5c31)CNC4=O`: the Potency is 0.833 µM (active).

As for `COc1cc2c(Nc3ccc(NC(=O)c4ccccc4)cc3)ncnc2cc1OCCCN1CCOCC1`, the Potency was 23.5 µM (active).

For `CN1CCN(c2cc(C(=O)Nc3ccc4c(c3)-c3c(c(C(N)=O)nn3-c3ccc(F)cc3)CC4)c(Cl)cn2)CC1`, the Potency is 20.9 µM (active).

For `O=C(c1cncc(Br)c1)N1CCC(N2CCCC2)CC1`, the Potency result is “inactive”.

As for `O=C(CCCCCCNC(=O)c1cnc(N(c2ccccc2)c2ccccc2)nc1)NO`, the Potency was 3.72 µM (active).

On to `CC=CC1=C(C(=O)O)N2C(=O)[C@H](NC(=O)[C@H](N)c3ccc(O)cc3)[C@@H]2SC1`, for which the Potency entry is “inactive”.

Regarding `CCN(CC)CCNC(=O)c1ccc2nc(-c3ccccc3)c(-c3ccc(CN4CCC(n5c(=O)[nH]c6ccccc65)CC4)cc3)nc2c1`, the Potency was 20.9 µM (active).

Take `O=c1c2ccccc2nc2n1CCc1c-2[nH]c2ccccc12`: the Potency entry was “inactive”.

On to `CC(C)c1cnn2c(NCc3ccccc3)cc(N[C@@H](CO)[C@H](O)CO)nc12`, for which the Potency was 0.235 µM (active).

As to `CN(C)CCCN=c1c2ccccc2n(C)c2[nH]c(=O)n(C)c(=O)c12`, the Potency was 18.7 µM (active).

On to `CC[C@H]1CN2CCc3cc(OC)c(OC)cc3[C@H]2C[C@@H]1C[C@@H]1NCCc2cc(OC)c(OC)cc21`, for which the Potency was 0.187 µM (active).

Turning to `CC(C)c1ccc(Cn2ccc3c4c(N)nc(NC5CC5)nc4ccc32)cc1`, the Potency was 9.35 µM (active).

For the compound `O=C(O)c1ccc2c(c1)nc(Nc1cccc(Cl)c1)c1ccncc12`, the Potency is 10.5 µM (active).

For the compound `Cc1cc(Nc2cc(NC(=O)c3c(Cl)cccc3Cl)ccn2)nc(N)n1`, the Potency was 0.469 µM (active).

On to `CC1COC2(CCN(c3nc(=O)c4cc(C(F)(F)F)cc([N+](=O)[O-])c4s3)CC2)O1` (stereo not given), for which the Potency result is “inactive”.

Consider `CC(C)c1ccccc1Cc1cc(C(=O)Nc2ccc(S(=O)(=O)c3ccccc3C(C)(C)C)cc2)c(O)c(O)c1O`, for which the Potency was 10.5 µM (active).

As to `Cc1ccc(C(N)=O)cc1Nc1nccc(-c2cn(C(C)C)c3cnccc23)n1`, the Potency is 8.33 µM (active).

For `O=c1[nH]c(=O)n(C2CCCO2)cc1F` (stereo not given), the Potency entry was “inactive”.

Regarding `CCNC(=O)Nc1ccc2ncc(Nc3ccc(C)cc3)nc2n1`, the Potency is 18.7 µM (active).

`CNC(=O)c1ccccc1Nc1nc(Nc2ccc(N3CCOCC3)cc2OC)ncc1Cl`: the Potency is 0.833 µM (active).

For `Nc1ncnc2c1c(-c1cnc3[nH]ccc3c1)nn2C1CCCC1`, the Potency is 2.09 µM (active).

For the compound `CCn1cc(-c2ccnc3[nH]c(-c4cccc(CN(C)C)c4)cc23)c(-c2ccc(NC(=O)N(C)C)cc2)n1`, the Potency was 20.9 µM (active).

Turning to `Cc1coc2c1C(=O)C(=O)c1c-2ccc2c1CCCC2(C)C`, the Potency is 18.7 µM (active).

Consider `CNC(=O)c1c(F)cccc1Nc1nc(Nc2cc3c(cc2OC)CCN3C(=O)CN(C)C)nc2[nH]ccc12`, for which the Potency was 0.0935 µM (active).

As for `CNc1nccc(-c2cccnc2Oc2cc(C(=O)Nc3cccc(C(F)(F)F)c3)ccc2C)n1`, the Potency was 20.9 µM (active).

For the compound `CN(C)Cc1c(C(=O)NCCOc2ccc(C(=O)NO)cc2)oc2ccccc12`, the Potency is 0.469 µM (active).

In the case of `N#Cc1c(O)c2c(-c3ccc(-c4ccccc4O)cc3)csc2[nH]c1=O`, the Potency entry is “inactive”.

Take `CN1CC[C@@H](c2c(O)cc(O)c3c(=O)cc(-c4ccccc4Cl)oc23)[C@@H](O)C1`: the Potency is 0.105 µM (active).

Take `Cc1nc(Nc2n[nH]c3c2CN(C(=O)N[C@H](CN(C)C)c2ccccc2)C3(C)C)c2sccc2n1`: the Potency was 1.05 µM (active).

With `O=C(c1ccc(Nc2nccc(-c3cc4ccccc4s3)n2)cc1)N1CCC(N2CCCC2)CC1`, the Potency is 16.6 µM (active).

`CN(c1ncccc1CNc1nc(Nc2ccc3c(c2)CC(=O)N3)ncc1C(F)(F)F)S(C)(=O)=O`: the Potency was 6.62 µM (active).

On to `Cn1c2ccccc2c2c3c(c4c5ccccc5n(CCC#N)c4c21)CNC3=O`, for which the Potency is 1.66 µM (active).

`C[C@@H]1CN(CC(=O)Nc2ccc3c(c2)Cc2cccc(-c4cc(=O)cc(N5CCOCC5)o4)c2S3)C[C@H](C)O1`: the Potency is 16.6 µM (active).

For `COc1c(N2C[C@@H]3CCCN[C@H]3C2)c(F)cc2c(=O)c(C(=O)O)cn(C3CC3)c12`, the Potency entry is “inactive”.

As for `Cc1cc(Nc2cc(N3CCN(C)CC3)nc(C=Cc3ccccc3)n2)n[nH]1`, the Potency is 13.6 µM (active).

For `COC(=O)Nc1nc2ccc(C(=O)c3ccc(F)cc3)cc2[nH]1`, the Potency was 0.833 µM (active).

As for `Cc1[nH]c2ccccc2c1CCNCc1ccc(C=CC(=O)NO)cc1`, the Potency is 0.0296 µM (active).

For the compound `CC1(O)CC(c2nc(-c3ccc4ccc(-c5ccccc5)nc4c3)c3c(N)nccn23)C1` (stereo not given), the Potency was 0.187 µM (active).

Turning to `CN1CCN(c2ccc3nc(-c4c(N)c5c(F)cccc5[nH]c4=O)[nH]c3c2)CC1`, the Potency is 13.2 µM (active).

On to `Cn1c(=O)n(-c2ccc(C(C)(C)C#N)cc2)c2c3cc(-c4cnc5ccccc5c4)ccc3ncc21`, for which the Potency is 0.118 µM (active).
